Assay results as given in PubChem BioAssay (NCI).
This is part of a sample that, as a whole, favours compounds with a hit. Of some 83,000 tested, about 20% had one in any assay.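 Plates (96-well) were seeded with cells, treated with compound at one concentration, and incubated for 48 hours before percent growth was determined.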 Calls of active or inactive are those of the source. The calls were made as follows: active = growth percent below 10; inactive = the rest.

Columns and labels:
Experiment in all cases: NCI-60 one-dose screen, 48 h (100 = growth as untreated, 0 = no growth, -100 = all killed)
[1] = tested on: SK-MEL-2 melanoma; settings: 10 µM unless noted
[2] = tested on: EKVX NSCLC; settings: 10 µM
[3] = tested on: SN12C renal; settings: 10 µM unless noted
[4] = tested on: UO-31 renal; settings: 10 µM unless noted
[5] = tested on: TK-10 renal; settings: 10 µM unless noted
[6] = tested on: ACHN renal; settings: 10 µM unless noted
[7] = tested on: CAKI-1 renal; settings: 10 µM unless noted
[8] = tested on: A498 renal; settings: 10 µM unless noted
[9] = tested on: MOLT-4 leukemia; settings: 10 µM unless noted
[10] = tested on: CCRF-CEM leukemia; settings: 10 µM

Measured: growth

COc1ccc2nc3cc(Cl)ccc3c(NCCCNC(C)=O)c2c1
inactive: [1] 52.3% | [2] 68.5% | [3] 38.1% | [4] 21.2% | [5] 44.2% | [6] 16.1% | [7] 40.6% | [8] 22.6% | [9] 26.5%

CCOC(=O)C1C(=O)C(=O)N(C(C)C)C1C(=O)OCC (stereo not drawn)
inactive: [1] 113% | [2] 106% | [3] 94.4% | [4] 86.2% | [5] 99.1% | [6] 94.3% | [7] 105% | [10] 110% | [9] 122%

CC([C@H]1CCC2C3CCC4C[C@@H](N)CC[C@]4(C)C3CC[C@@]21C)N(C)C (stereo partly drawn)
inactive: [1] 91.7% | [2] 69.4% | [3] 75.8% | [5] 109% | [6] 78.1% | [7] 48.8% | [8] 89.4% | [10] 42.3% | [9] 38.6%
active: [4] -4.26%

COc1cc2c(c(OC)c1OC)C(=O)CC(c1cccc(C(=O)Nc3cccc(Br)c3)c1)O2 (stereo not drawn)
inactive: [1] 73.8% | [2] 85.1% | [3] 71.7% | [4] 51.3% | [5] 109% | [6] 89.1% | [7] 85.3% | [8] 76% | [10] 45% | [9] 48.8%

Cc1ncc(C(=O)Nc2ccc(CN3CCN(C)CC3)c(C(F)(F)F)c2)cc1C#Cc1cnc(NC2CC2)c2ncccc12
active: [1] -27.3% | [2] -86% | [3] -85.3% | [4] -97% | [5] -92.2% | [6] -100% | [7] -0.579% | [8] -60.4% | [9] -65.4%

COC(=O)c1ccc2[nH]c(O)c(C(=Nc3ccc(N(C)C(=O)CN4CCN(C)CC4)cc3)c3ccc4c(c3)OCO4)c2c1
inactive: [2] 37.3% | [3] 10.9% | [4] 14.7%
active: [1] -36.7% | [5] -9.95% | [6] 8.02% | [7] 4.52% | [10] 4.01% | [9] 0.682%

NCCCOc1cc(Cl)ccc1NC(=O)c1cc2ccccc2cc1OCCCN
inactive: [3] 19.7% | [4] 25% | [7] 59%
active: [1] -93.9% | [2] -16.1% | [5] -97.4% | [6] -79% | [8] 2.33% | [9] -52.3%

CCOC(=O)c1cc(C(=O)c2ccc(Br)cc2)n2cc(C)cc(C)c12
inactive: [1] 91.3% | [2] 99.5% | [3] 101% | [4] 86.8% | [5] 114% | [6] 104% | [7] 82.1% | [10] 83.9% | [9] 98.9%

COc1nc(OC)nc(-c2cc(C(=O)c3ccc(Br)cc3)n3cc(C)cc(C)c23)n1
inactive: [1] 68.1% | [2] 68.1% | [3] 48% | [4] 71% | [5] 82.1% | [6] 18.5% | [7] 64.8% | [8] 71.3% | [10] 83.8% | [9] 96.6%

C[C@]12C=CC(=O)C=C1[C@@H](F)C[C@@H]1[C@@H]2[C@@H](O)C[C@@]2(C)[C@H]1CC[C@]2(O)C(=O)CO
inactive: [1] 107% | [2] 83% | [3] 69.8% | [4] 79.3% | [5] 107% | [6] 99.4% | [7] 88.6% | [10] 46.5% | [9] 108%

Cc1c(Cc2ccccc2)c(=O)oc2c(C)c(OCc3n[nH]c(=S)o3)ccc12
inactive: [1] 101% | [2] 79% | [3] 67.8% | [4] 94.8% | [5] 116% | [6] 89.2% | [8] 67.3% | [10] 22.8% | [9] 19.8%

COc1ccc(/C=C2\SC(=O)N(Cc3cc(=O)oc4ccc(OC)cc34)C2=O)cc1
inactive: [1] 99.9% | [2] 79.3% | [3] 90.7% | [4] 70.6% | [5] 97.8% | [6] 92.7% | [8] 93.5% | [10] 77.2% | [9] 85.1%

COc1ccc(-c2cn3ccnc3c(-c3ccc4ncn(C5CCCCC5)c4c3)n2)cc1
inactive: [2] 43.4% | [3] 36.4% | [4] 38.5% | [5] 81.5% | [6] 39% | [9] 17.2%
active: [1] 5.74% | [8] -12.3% | [10] 6.73%

O=C1/C(=N\c2cc(=O)[nH]n2S(=O)(=O)c2ccccc2)Nc2ccccc21
inactive: [1] 102% | [2] 101% | [3] 98.2% | [4] 70.8% | [5] 123% | [6] 94.7% | [8] 98.2%

COc1ccc(C2=C/C(=C\c3ccc(Cl)cc3)C(=O)NN2C(=S)NN)cc1
inactive: [1] 97.3% | [2] 94.2% | [3] 104% | [4] 79.6% | [5] 129% | [6] 96.5% | [8] 99.3% | [10] 91.6% | [9] 97.8%

COc1ccc2oc(=O)cc(CN3C(=O)S/C(=C\c4ccc(Cl)cc4)C3=O)c2c1
inactive: [1] 106% | [2] 93% | [3] 108% | [4] 83.4% | [5] 108% | [6] 105% | [8] 106% | [10] 86.5% | [9] 89.2%

C[C@]12CC[C@H]3[C@@H](CC[C@H]4C[C@@H](O)CC[C@@]43C)[C@@H]1CC(=O)C2
inactive: [1] 103% | [2] 96.9% | [3] 101% | [4] 84.1% | [5] 94.2% | [6] 100% | [7] 87.6% | [9] 85.7%

O=c1oc2ccc3ccccc3c2cc1-c1ccnc2[nH]c(=S)[nH]c(=O)c12
inactive: [1] 104% | [2] 101% | [3] 93.1% | [4] 66.5% | [5] 143% | [6] 107% | [8] 107% | [10] 82.6% | [9] 87.4%

C[C@@H](c1ccc2c(c1)[nH]c1ccc(Cl)cc12)c1nc2ccc(Cl)cc2[nH]1
inactive: [1] 106% | [2] 75.5% | [3] 80.6% | [4] 58% | [5] 85.6% | [6] 79.6% | [8] 99.7% | [10] 16.6% | [9] 49.4%

Nc1nc2c(c3cnccc13)C(c1cccc(Br)c1)Cc1cnccc1-2 (stereo not drawn)
inactive: [1] 27.2% | [2] 27.6% | [3] 27.5% | [4] 21.4% | [5] 28.5% | [6] 16.7% | [7] 25.6% | [9] 11.6%
active: [10] 6.84%

Nc1ncn([C@@H]2O[C@H](CO)[C@@H](O)C2(F)F)c(=O)n1
inactive: [1] 104% | [2] 86.1% | [3] 51.7% | [4] 39% | [5] 91.1% | [8] 38% | [10] 23.7%
active: [6] 7.28%

CCS(=O)(=O)N[C@@H]1O[C@H](COC(C)=O)C(OC(C)=O)[C@H](OC(C)=O)C1OC(C)=O (stereo partly drawn)
inactive: [1] 106% | [2] 99.1% | [3] 112% | [4] 94.6% | [5] 97.4% | [6] 101% | [7] 94.8% | [9] 106%

COc1cc(N)c2nccc(C)c2c1OC
inactive: [1] 103% | [2] 92.7% | [3] 98.8% | [4] 164% | [5] 116% | [6] 110% | [8] 93.5% | [10] 101% | [9] 80.6%

O=C(CCCC(=O)Nc1ccc(Cn2nnc3cc(Cl)c(Cl)cc32)cc1)Nc1ccc(CN2N=NC3C=C(Cl)C(Cl)=CC32)cc1 (stereo not drawn)
inactive: [1] 87.7% | [2] 75.6% | [3] 89.9% | [4] 50.4% | [5] 107% | [6] 83.8% | [8] 78.3% | [10] 68.1% | [9] 83.2%

COc1cc(CNC(=O)CCCC/C=C/C(C)C)ccc1OCc1nnc(Nc2ccccc2F)o1
inactive: [1] 111% | [2] 77.1% | [3] 70.5% | [4] 52.8% | [5] 97.7% | [6] 56.1% | [8] 92.5% | [10] 83% | [9] 82%

c1ccc(-c2cn3ccnc3c(-c3ccc4ncn(C5CCCCC5)c4c3)n2)cc1
inactive: [1] 83.5% | [2] 75.8% | [3] 71.2% | [4] 44.8% | [5] 97.7% | [6] 64.1% | [8] 73.9% | [10] 18.7% | [9] 32.3%

CC1=NN(c2cccc(Cl)c2)C(=O)/C1=C\c1cn(-c2nc(N3CCOCC3)nc(N3CCOCC3)n2)c2ccccc12
inactive: [1] 110% | [2] 105% | [3] 104% | [4] 83.3% | [5] 93.4% | [6] 103% | [8] 116% | [10] 100% | [9] 106%

C=C(C)[C@@H]1CC[C@]2(COC(=O)c3ccccc3C(=O)O)CC[C@]3(C)[C@H](CC[C@@H]4[C@@]5(C)CCCNC(C)(C)[C@@H]5CC[C@]43C)[C@@H]12
inactive: [1] 94.4% | [2] 78.6% | [3] 59.3% | [4] 72.7% | [5] 65.6% | [6] 65% | [7] 91.7%
active: [9] -7.13%

CCCCCCCCCCCCCCCCCC1=NCCN1CCNC(C)=O
inactive: [1] 111% | [2] 80% | [3] 104% | [4] 83.2% | [5] 103% | [6] 91.4% | [8] 78.4% | [10] 40.3% | [9] 62.6%
